# ZTA DNA inh: blocks Epstein-Barr virus ZTA, an EBNA-1 counter-screen | P03206 | ZTA-DNA binding, fluorescence polarization | inhibition, % at 11 µM | 320,000 compounds, 0.15% hits; in the data active means inhibition above about 33%
# Target sequence (P03206 whole entry, looked up): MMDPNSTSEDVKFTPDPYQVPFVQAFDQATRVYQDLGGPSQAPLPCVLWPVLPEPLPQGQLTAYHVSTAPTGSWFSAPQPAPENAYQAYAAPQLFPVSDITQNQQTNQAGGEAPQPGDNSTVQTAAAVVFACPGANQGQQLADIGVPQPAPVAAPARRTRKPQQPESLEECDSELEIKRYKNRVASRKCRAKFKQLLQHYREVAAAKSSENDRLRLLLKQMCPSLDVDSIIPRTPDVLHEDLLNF
# GRIN3A LBD mod: modulates the human NR3A ligand-binding domain; 340,000 compounds, 2.5% hits; NR3A LBD differential scanning fluorimetry, Tm shift; 0% = protein alone, 100% = glycine-bound protein; Tm shift relative to glycine control, % at 25 µM;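 active means melting temperature shift of at least 10% of the positive control shift, at one fixed dose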
# TPT1 inhibitor: inhibitors of Candida albicans tRNA 2'-phosphotransferase TPT1. inhibition, % at 5 µM. recombinant caTPT1, FP RNA substrate dephosphorylation. 300,000 compounds, 0.81% hits;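 active means inhibition above the mean of all tested compounds plus 3 SD, set per screening campaign, cut at about 24% in these data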;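 further: plate controls were DMSO alone for no effect and ferristatin control at 100 nM for full effect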
# EBNA-1 inh: blocks EBNA-1 binding to DNA; EBNA-1 DNA binding, fluorescence polarization; inhibition, % at 14.8 µM; 300,000 compounds, 0.34% hits; AID 1950; in the data active means inhibition above about 28%
# dFosB act: enhances mouse delta FosB homodimer DNA binding | 340,000 compounds, 0.99% hits | P13346 | purified delta FosB, TAMRA-CDK5 oligo fluorescence polarization; percent of positive-control signal above neutral wells | AID 493131 | activation, % at 25 µM;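 active means mean activation above about 17%, with every replicate also reaching it, limit read from the data, passing the limit was not always enough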
# Target sequence (P13346 whole entry, looked up): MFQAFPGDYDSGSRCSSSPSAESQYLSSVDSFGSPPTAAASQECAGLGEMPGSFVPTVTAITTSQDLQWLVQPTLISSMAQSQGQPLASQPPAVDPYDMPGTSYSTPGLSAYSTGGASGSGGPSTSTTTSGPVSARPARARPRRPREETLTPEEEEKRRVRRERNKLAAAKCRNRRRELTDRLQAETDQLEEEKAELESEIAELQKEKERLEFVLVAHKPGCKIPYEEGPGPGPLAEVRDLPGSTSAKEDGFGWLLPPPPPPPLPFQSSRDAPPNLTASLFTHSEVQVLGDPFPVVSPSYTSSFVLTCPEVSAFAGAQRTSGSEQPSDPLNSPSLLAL
# Rpn11 block: Rpn11 (human) deubiquitinase inhibition | inhibition, % at 20 µM | 360,000 compounds, 0.59% hits | O00487 | human 26S proteasome, Ub4-pepOG fluorescence polarization; 20S core pre-blocked with epoxomicin;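 active means inhibition at 20 µM, scaled to each plate's controls, above about 33%, limit read from the data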
# Rpn11 inh conf: confirmation of human proteasome Rpn11 inhibitors | shares compounds with Rpn11 block | purified human 26S proteasome, Ub4-pepOG fluorescence polarization; proteasome pretreated with epoxomicin | inhibition, % at 20 µM | 1,900 compounds, 29% hits | AID 602318
# MMP-2 counter: counter-screen for RPN11 inhibitors: inhibition of human MMP-2; inhibition, % at 20 µM; AID 602330; shares compounds with Rpn11 block; recombinant MMP-2, FRET peptide cleavage fluorescence; 1,900 compounds, 4% hits;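 further: human MMP-2 activated beforehand with APMA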
# Thrombin inh: blocks bovine thrombin, flagging nonselective RPN11 hits; bovine thrombin cleavage of Ub4-pepOG, fluorescence polarization; inhibition, % at 20 µM; shares compounds with Rpn11 block; 1,900 compounds, 13% hits;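 active means mean inhibition at least 40% at 20 µM, or signal 3 deviations below plate average, so some actives read negative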;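 further: plate controls were thrombin with DMSO for no effect and buffer wells lacking thrombin for full effect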
# Starred values were filed as active, the others as inactive; / = no result given; + = active, no number. Only some compounds are listed: those with a hit (about 4.5% of all), similar ones and a draw of the others. Unless noted, no stated cut-off is given here; in the data, active means inhibition above about 40%; inactive means the rest.
SMILES,ZTA DNA inh,GRIN3A LBD mod,TPT1 inhibitor,EBNA-1 inh,dFosB act,Rpn11 block,Rpn11 inh conf,MMP-2 counter,Thrombin inh
COc1ccc(C2=NN(C(C#N)c3ccc(OC)c(OC)c3)C(c3ccccc3)C2)cc1 (stereo unspecified),5,-38,11,-23,2,66*,25,19,17
Cc1nc(NC(=O)C2CC2)sc1C(=O)Nc1ccccc1Cl,/,-1,/,/,-3,2,/,/,/
O=C(N/N=C\c1ccc(-c2ccc([N+](=O)[O-])cc2)o1)C1COc2ccccc2O1 (stereo unspecified),-3,25*,22,4,3,39*,46*,5,-23
CCOC(=O)C1=C(C)Nc2sc(C(=O)c3ccc(F)cc3)c(N)c2C1c1ccc(C(=O)OC)cc1 (stereo unspecified),-9,13*,5,2,-15,38*,11,32,-11
O=C(COC(=O)c1cc2ccccc2cc1O)NC(=O)NCc1ccco1,-3,-6,2,-3,6,44*,8,-14,3
CC1(C)NC(=O)N(CC(O)COc2cc3ccccc3cc2C(=O)N2CCCCC2)C1=O (stereo unspecified),-8,-1,-2,5,-1,67*,-29,-18,-13
S=c1[nH]nc(-c2cc(-c3ccccc3)n[nH]2)n1/N=C/c1c(Cl)cccc1Cl,13,5,-1,-5,13,47*,87*,45*,52*
O=C(O)c1ccc(N=Nc2c(O)ccc3ncccc23)cc1,1,12*,-17,2,-8,47*,0,-10,-16
CCOC(=O)CC1CCCCN1C(=O)c1ccc2nc(CCOC)oc2c1 (stereo unspecified),-3,0,-1,-11,-7,3,/,/,/
Cc1ccc(NC(=O)c2cccc3c2C(=O)N(C2CCCCC2)C3)c(Cl)c1,7,-9,-2,0,-12,1,/,/,/
O=C(NC12CC3CC(CC(C3)C1)C2)N1CCC(O)CC1,-1,0,-6,4,0,111*,-18,-55,-14
Cc1cc(C(=O)N/N=C/c2cc(Br)cc(Br)c2OC(=O)c2ccccc2)n[nH]1,6,/,-1,-6,/,/,/,/,/
O=c1c2c3c(sc2nc2n1N=C(c1cccs1)CS2)CCCC3,-3,4,4,-11,2,58*,16,-27,-17
CCC(=O)Nc1c(C#N)c2nc3ccccc3nc2n1-c1ccccc1C,13,1,2,-13,-27,9,/,/,/
COc1ccc(C=C(C#N)c2ccc(OC)cc2)cc1,/,-8,/,/,-3,-1,/,/,/
CN1/C(=C\C(=S)NC(=O)c2cccc(Br)c2)C(C)(C)c2ccccc21,8,0,4,2,8,48*,25,22,9
CCOC(=O)c1[nH]c2ccccc2c1NC(=O)Nc1ccc(OC)cc1,16,0,-3,4,-3,137*,-17,-40,-12
COC(=O)C(C)N1C(=O)S/C(=C/c2cc(C)n(-c3ccccn3)c2C)C1=O (stereo unspecified),5,4,-3,1,-5,4,/,/,/
O=c1oc2ccccc2cc1-c1csc(Nc2nc3ccc(F)cc3s2)n1,-5,/,-5,-2,/,/,/,/,/
Cc1nc(S/C(=C\c2ccc(-c3ccc(C(=O)O)c(Cl)c3)o2)C(=O)O)n[nH]1,/,2,/,/,-10,67*,197*,22,24
COc1cc(/C=C2\SC(=O)N(CCNC(=O)c3sc4cc(F)ccc4c3Cl)C2=O)cc(OC)c1OC,-11,2,-2,-8,11,43*,-1,-31,-8
Cc1cc(C)cc(N(CCC#N)C(=O)CSc2n[nH]c(N)n2)c1,-13,-2,0,-17,-3,0,/,/,/
CC(C)c1ccc(NC(=O)COc2nnc(-c3cccs3)c(-c3cccs3)n2)cc1,14,-18,0,-11,2,32*,15,18,-1
Cc1cc(C)cc(OCC(=O)NC2=NCCS2)c1,2,0,-2,9,2,2,/,/,/
COc1ccc(CN2CCNC(=O)C2CC(=O)N(C)Cc2nccn2C)cc1OC (stereo unspecified),-21,-2,2,3,-6,47*,5,-28,33
SMILES,ZTA DNA inh,GRIN3A LBD mod,TPT1 inhibitor,EBNA-1 inh,dFosB act,Rpn11 block,Rpn11 inh conf,MMP-2 counter,Thrombin inh
Cc1cc(C(C)(C)C)cc(S(=O)(=O)NCCc2ccncc2)c1C,-9,0,-1,11,-8,0,/,/,/
CCC(C)(C(=O)NC1CCCC1)N(C(=O)CC1NC(=O)NC1=O)c1c(C)n(C)n(-c2ccccc2)c1=O (stereo unspecified),9,-2,1,11,-1,0,/,/,/
O=C(Oc1ccc(/C=N/NC(=O)c2ccccn2)cc1)c1cccc(F)c1,-7,8,-1,-4,1,9,/,/,/
Cc1ccc(NC(=O)CS(=O)CC(=O)Nc2cnc3ccccc3c2)cc1Cl (stereo unspecified),-1,32*,-1,-2,-3,49*,10,-28,21
O=C(Nc1ccccc1-c1nc2ccccc2s1)C1=COCCO1,-5,-5,-2,-2,-18,62*,4,10,-12
O=C(N/N=C\c1ccc(OC(=O)c2cccs2)cc1)c1ccc(Cl)cc1,-11,-34,-2,5,0,76*,31,4,-4
COc1ccc(-c2nnc(SC)nc2-c2ccc(OC)c([N+](=O)[O-])c2)cc1[N+](=O)[O-],12,-1,-2,-16,-11,103*,21,70*,3
CC(C)(C)NC(=O)C[C@H]1C[C@H](C(=O)N2CCCCC2)[C@@]2(CCc3ccccc3)c3[nH]c4cc(-c5ccco5)ccc4c3CCN2C1=O,/,0,/,/,-18,53*,11,32,23
COc1cc(C(=O)N2C[C@H]3CON(C)[C@H]3C[C@H]2c2ccc(N3CCCCC3)cc2)cc(OC)c1OC,/,/,/,/,/,37,/,/,/
COc1ccc(S(=O)(=O)n2nc(C)cc2C)cc1OC,-3,4,2,-8,2,-7,/,/,/
O=S(=O)(Nc1ccc(-c2cn3c(n2)SCC3)cc1)c1cc(F)ccc1F,/,/,/,/,/,4,/,/,/
CC(=O)NN1C(=O)/C(=C\c2ccc(Br)o2)SC1=S,25,1,5,10,-4,50*,12,-20,18
COc1cc(C2C(C#N)=C(N)Oc3cc(O)ccc32)cc2c1OCO2 (stereo unspecified),10,-15,-1,7,-7,9,/,/,/
CC(C)Cc1nnc(NC(=O)Cc2cccs2)s1,-2,-8,18,5,-12,52*,81*,31,39

# High-throughput results from PubChem BioAssay.
